Source: PubChem BioAssay (NCI)
About 83,000 compounds went through this panel and 20% of them were active in at least one assay; those are over-represented in the sample as a whole.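 A percent growth of 40 corresponds to 60% growth inhibition; 0 means no net growth; -100 means all cells died. Active threshold: below 10.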 Active and inactive are the calls of the source.

Assays:
Assay in all cases: NCI-60 one-dose screen, 48 h (100 = growth as untreated, 0 = no growth, -100 = all killed)
Conditions in all cases: 10 µM unless noted
DU-145 prostate = system: DU-145 prostate
K-562 leukemia = system: K-562 leukemia
MALME-3M melanoma = system: MALME-3M melanoma
MDA-MB-231 breast = system: MDA-MB-231 breast
RXF 393 renal = system: RXF 393 renal
SF-268 CNS = system: SF-268 CNS
SF-295 CNS = system: SF-295 CNS
SF-539 CNS = system: SF-539 CNS
UACC-257 melanoma = system: UACC-257 melanoma
M14 melanoma = system: M14 melanoma
HCT-15 colon = system: HCT-15 colon
HT29 colon = system: HT29 colon
SNB-75 CNS = system: SNB-75 CNS
SNB-19 CNS = system: SNB-19 CNS
U251 CNS = system: U251 CNS
PC-3 prostate = system: PC-3 prostate
SK-MEL-5 melanoma = system: SK-MEL-5 melanoma
UACC-62 melanoma = system: UACC-62 melanoma
LOX IMVI melanoma = system: LOX IMVI melanoma
SK-MEL-28 melanoma = system: SK-MEL-28 melanoma

Measured: growth

CN(C)c1ccc(/C=N/NC(=O)COc2cc(=O)n(C)c3ccccc23)cc1
inactive: DU-145 prostate 110% | K-562 leukemia 103% | MALME-3M melanoma 98.4% | MDA-MB-231 breast 97.1% | RXF 393 renal 93.4% | SF-268 CNS 105% | SF-295 CNS 102% | SF-539 CNS 100% | UACC-257 melanoma 112% | M14 melanoma 101% | HCT-15 colon 104% | HT29 colon 108% | SNB-75 CNS 76.8% | SNB-19 CNS 88.4% | U251 CNS 104% | PC-3 prostate 101% | SK-MEL-5 melanoma 101% | UACC-62 melanoma 88.5% | LOX IMVI melanoma 99.8% | SK-MEL-28 melanoma 109%

O=C(NCc1cn(Cc2cccc(Oc3ccccc3)c2)nn1)c1cccnc1NCc1ccc(Cl)cc1
inactive: DU-145 prostate 15% | K-562 leukemia 11.8% | MALME-3M melanoma 48.2% | MDA-MB-231 breast 25.4% | SF-268 CNS 45.3% | SF-295 CNS 19.7% | UACC-257 melanoma 47.3% | HCT-15 colon 21.7% | SNB-75 CNS 11% | SNB-19 CNS 41.3% | U251 CNS 21.2% | PC-3 prostate 10% | SK-MEL-5 melanoma 11.3% | UACC-62 melanoma 27.8% | LOX IMVI melanoma 39.4% | SK-MEL-28 melanoma 29.5%
active: RXF 393 renal 3.54% | SF-539 CNS -15.3% | M14 melanoma 6.76% | HT29 colon 9.24%

Cc1ccc(/C=C(\C#N)n2nnc3cc(Cl)c(Cl)cc32)cc1
active: DU-145 prostate 3.78% | K-562 leukemia 6.41% | MDA-MB-231 breast -14.9% | RXF 393 renal -33.5% | SF-295 CNS -0.103% | SF-539 CNS -13.1% | M14 melanoma -23% | SNB-75 CNS -24.6% | U251 CNS 7.49% | LOX IMVI melanoma -13.4%
inactive: MALME-3M melanoma 44% | SF-268 CNS 12% | UACC-257 melanoma 50.3% | HCT-15 colon 11.7% | HT29 colon 12.3% | SNB-19 CNS 17.7% | PC-3 prostate 12.8% | SK-MEL-5 melanoma 14% | UACC-62 melanoma 26.1% | SK-MEL-28 melanoma 41.3%

O=C1Nc2ccccc2/C1=N/N=C/c1c[nH]c2ccccc12
inactive: DU-145 prostate 58.3% | K-562 leukemia 80.2% | MALME-3M melanoma 71.8% | MDA-MB-231 breast 60% | RXF 393 renal 57.5% | SF-268 CNS 65.1% | SF-295 CNS 95.6% | SF-539 CNS 78% | UACC-257 melanoma 92.4% | M14 melanoma 59.5% | HCT-15 colon 72.2% | HT29 colon 80.8% | SNB-75 CNS 45.5% | SNB-19 CNS 88.1% | U251 CNS 73.6% | PC-3 prostate 81.5% | SK-MEL-5 melanoma 76.8% | UACC-62 melanoma 38.4% | LOX IMVI melanoma 68.4% | SK-MEL-28 melanoma 96.3%

CCN(CC)CC(=O)Nc1cccc(C(=O)OC(C)C)c1
inactive: DU-145 prostate 109% | K-562 leukemia 102% | MALME-3M melanoma 99.5% | MDA-MB-231 breast 112% | RXF 393 renal 112% | SF-268 CNS 105% | SF-295 CNS 95% | SF-539 CNS 100% | UACC-257 melanoma 106% | M14 melanoma 79.6% | HCT-15 colon 93.9% | HT29 colon 81.5% | SNB-75 CNS 107% | SNB-19 CNS 106% | U251 CNS 100% | PC-3 prostate 80.8% | SK-MEL-5 melanoma 107% | UACC-62 melanoma 102% | LOX IMVI melanoma 96.2% | SK-MEL-28 melanoma 102%

Oc1ccccc1-c1nc2ccccn2c1NCCN1CCOCC1
inactive: DU-145 prostate 102% | K-562 leukemia 83% | MALME-3M melanoma 96.2% | MDA-MB-231 breast 92.7% | RXF 393 renal 109% | SF-268 CNS 96.1% | SF-295 CNS 98% | SF-539 CNS 97.2% | UACC-257 melanoma 96.2% | M14 melanoma 96.5% | HCT-15 colon 99.4% | HT29 colon 93.8% | SNB-75 CNS 80.2% | SNB-19 CNS 99.7% | U251 CNS 97% | PC-3 prostate 87.4% | SK-MEL-5 melanoma 98.7% | UACC-62 melanoma 95.3% | LOX IMVI melanoma 94.4% | SK-MEL-28 melanoma 94.4%

CC(C)OC(=O)OCOP(=O)(OCOC(=O)OC(C)C)C1CCCN(O)C1=O (stereo not given)
active: RXF 393 renal 8.56% | HT29 colon 5.87%
inactive: DU-145 prostate 52.5% | K-562 leukemia 30.3% | MALME-3M melanoma 41.1% | MDA-MB-231 breast 21.8% | SF-268 CNS 26.5% | SF-295 CNS 62.8% | SF-539 CNS 75.5% | UACC-257 melanoma 55.2% | M14 melanoma 44.4% | HCT-15 colon 33.4% | SNB-75 CNS 57.6% | SNB-19 CNS 21.5% | U251 CNS 15.2% | PC-3 prostate 60.5% | SK-MEL-5 melanoma 30.9% | UACC-62 melanoma 23.6% | LOX IMVI melanoma 39% | SK-MEL-28 melanoma 15.2%

O=C(Nc1ccccn1)[C@H](O)[C@@H](O)C(=O)N1CCOCC1
inactive: DU-145 prostate 106% | K-562 leukemia 115% | MALME-3M melanoma 114% | MDA-MB-231 breast 100% | RXF 393 renal 119% | SF-268 CNS 106% | SF-295 CNS 109% | SF-539 CNS 107% | UACC-257 melanoma 101% | M14 melanoma 103% | HCT-15 colon 107% | HT29 colon 104% | SNB-75 CNS 121% | SNB-19 CNS 102% | U251 CNS 96.1% | PC-3 prostate 94% | SK-MEL-5 melanoma 99.3% | UACC-62 melanoma 108% | LOX IMVI melanoma 104% | SK-MEL-28 melanoma 114%

CN(C)CN1CCN(c2ccc3nc(-c4ccc5nc(-c6ccc(C(F)(F)F)cc6)[nH]c5c4)[nH]c3c2)CC1
active: MALME-3M melanoma -4.2%
inactive: DU-145 prostate 45% | K-562 leukemia 11.6% | MDA-MB-231 breast 63.1% | RXF 393 renal 50.3% | SF-268 CNS 67.8% | SF-295 CNS 60.7% | SF-539 CNS 65.8% | UACC-257 melanoma 40.7% | M14 melanoma 32.2% | HCT-15 colon 91.6% | HT29 colon 29.3% | SNB-75 CNS 38.8% | SNB-19 CNS 69.6% | U251 CNS 60% | PC-3 prostate 68.4% | SK-MEL-5 melanoma 23.6% | UACC-62 melanoma 44.8% | LOX IMVI melanoma 32.2% | SK-MEL-28 melanoma 42.7%

CN(C)c1ccc2cc(-c3ccccc3F)c(N)nc2c1
active: MALME-3M melanoma -22.1% | SF-295 CNS 0.224% | SF-539 CNS -16.4% | HT29 colon 1.79% | SK-MEL-5 melanoma -18.8%
inactive: DU-145 prostate 17.1% | K-562 leukemia 13.5% | MDA-MB-231 breast 64.7% | RXF 393 renal 19.1% | SF-268 CNS 45.1% | UACC-257 melanoma 45.7% | M14 melanoma 10.5% | HCT-15 colon 37.4% | SNB-75 CNS 11.3% | SNB-19 CNS 55.1% | U251 CNS 16.8% | PC-3 prostate 31.6% | UACC-62 melanoma 40.2% | LOX IMVI melanoma 33.4% | SK-MEL-28 melanoma 58%

O=C(CC12CC3CC(CC(C3)C1)C2)NCCOCCOCCOCCNC(=O)c1cc2c(o1)C(=O)c1ccccc1C2=O
inactive: PC-3 prostate 13.1%
active: DU-145 prostate -95.6% | K-562 leukemia 2.13% | MALME-3M melanoma -96.3% | MDA-MB-231 breast -0.382% | RXF 393 renal -51.3% | SF-268 CNS -3.17% | SF-295 CNS -90.1% | SF-539 CNS -90.4% | UACC-257 melanoma -80.7% | M14 melanoma -76.2% | HCT-15 colon -78.5% | HT29 colon 1.17% | SNB-75 CNS -98.9% | SNB-19 CNS -0.887% | U251 CNS -19.6% | SK-MEL-5 melanoma -98.4% | UACC-62 melanoma -94.6% | LOX IMVI melanoma -52.4% | SK-MEL-28 melanoma -58.5%

C=C(C)[C@@H]1CC[C@]2(C(=O)NCC(=O)O)CC[C@]3(C)[C@H](CC[C@@H]4[C@@]5(C)Cc6c([nH]c7ccccc67)C(C)(C)[C@@H]5CC[C@]43C)[C@@H]12
inactive: DU-145 prostate 93.5% | K-562 leukemia 72.4% | MALME-3M melanoma 107% | MDA-MB-231 breast 92% | RXF 393 renal 91.2% | SF-268 CNS 76.1% | SF-295 CNS 56.2% | SF-539 CNS 56.3% | UACC-257 melanoma 87.1% | M14 melanoma 86.9% | HCT-15 colon 77.5% | HT29 colon 88.2% | SNB-75 CNS 64.2% | SNB-19 CNS 71.2% | U251 CNS 61.8% | PC-3 prostate 72.6% | SK-MEL-5 melanoma 103% | UACC-62 melanoma 79.7% | LOX IMVI melanoma 99.1% | SK-MEL-28 melanoma 92.7%

COC(=O)Nc1nc2ccc(C(=O)C3CC3)cc2[nH]1
active: DU-145 prostate 1.8% | K-562 leukemia -15.1% | RXF 393 renal 4.26% | SF-295 CNS -38.5% | SF-539 CNS -27.5% | M14 melanoma 7.18% | HCT-15 colon -1.31% | HT29 colon 1.32% | SNB-75 CNS 9.46% | SK-MEL-5 melanoma 8.13%
inactive: MALME-3M melanoma 63.2% | MDA-MB-231 breast 22.8% | SF-268 CNS 29.7% | UACC-257 melanoma 27.5% | SNB-19 CNS 13.5% | U251 CNS 12.8% | PC-3 prostate 14.7% | UACC-62 melanoma 30.3% | LOX IMVI melanoma 34.7% | SK-MEL-28 melanoma 49%

N=C(N)c1ccc(-c2ccc(-c3ccc(Cl)cc3Cl)o2)cc1
active: DU-145 prostate -17.9% | K-562 leukemia -12.9% | MDA-MB-231 breast -69.7% | SF-295 CNS -77.1% | SF-539 CNS -61.7% | M14 melanoma 8.85% | HCT-15 colon -74.1% | HT29 colon -71.1% | SNB-19 CNS -1.88% | U251 CNS -59.4% | LOX IMVI melanoma -94.7%
inactive: MALME-3M melanoma 17.4% | RXF 393 renal 32.1% | SF-268 CNS 47.3% | UACC-257 melanoma 90.9% | SNB-75 CNS 19.7% | PC-3 prostate 52.6% | SK-MEL-5 melanoma 72.5% | UACC-62 melanoma 72.1% | SK-MEL-28 melanoma 46%
